PubChem BioAssay (NCI)
Compounds without any hit were thinned out: in the full panel of roughly 83,000, 20% have a hit.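 Growth was measured after 48 h exposure to one concentration of compound in 96-well plates. Values under 10 count as active.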 A number with no mark means an inactive call. Calls of active or inactive are those of the source.

Assays:
Assay in all cases: NCI-60 one-dose screen, 48 h (100 = growth as untreated, 0 = no growth, -100 = all killed)
Details in all cases: 10 µM unless noted
SR leukemia = tested on: SR leukemia
RPMI-8226 leukemia = tested on: RPMI-8226 leukemia
OVCAR-8 ovarian = tested on: OVCAR-8 ovarian
OVCAR-5 ovarian = tested on: OVCAR-5 ovarian
OVCAR-4 ovarian = tested on: OVCAR-4 ovarian
SK-OV-3 ovarian = tested on: SK-OV-3 ovarian
IGROV1 ovarian = tested on: IGROV1 ovarian
OVCAR-3 ovarian = tested on: OVCAR-3 ovarian
HS 578T breast = tested on: HS 578T breast
NCI/ADR-RES ovarian = tested on: NCI/ADR-RES ovarian

| Structure (SMILES) | growth (SR leukemia) | growth (RPMI-8226 leukemia) | growth (OVCAR-8 ovarian) | growth (OVCAR-5 ovarian) | growth (OVCAR-4 ovarian) | growth (SK-OV-3 ovarian) | growth (IGROV1 ovarian) | growth (OVCAR-3 ovarian) | growth (HS 578T breast) | growth (NCI/ADR-RES ovarian) |
| --- | --- | --- | --- | --- | --- | --- | --- | --- | --- | --- |
| Cc1ccc(NC(=O)c2sc3nc(C)c(Br)c(C)c3c2N)cc1 | 81.6% | 83.3% | 39.7% | 79.1% | 11.7% | 48.9% | 51.8% | 67% | 31.8% | 51.8% |
| COC(=O)/C=C1/SC(=Nc2ccc(C(F)(F)F)cc2)N(CCc2c[nH]c3ccc(O)cc23)C1=O | -35.5% (active) | -50.3% (active) | 13.9% | -25.9% (active) | -45.6% (active) | -5.47% (active) | -54.2% (active) | -31.1% (active) | 7.87% (active) | 21% |
| CCCn1cc2c(=O)nc3sc(Cc4ccccc4)c(C)n3c2n1 | 73.8% | 99.5% | 91.8% | 111% | 99% | 104% | 105% | 99.3% | 99.5% | 96.7% |
| O=S(=O)(NCCCNc1nccc(-c2c(-c3ccc(F)c(O)c3)nc3occn23)n1)c1ccc(Cl)cc1 | 55.5% | 40.4% | 66.3% | 118% | 81.3% | 64.4% | 62.3% | 95.3% | 64% | 96.4% |
| Cc1ccc2c(n1)C(=O)C(Br)=C(CC(C)C)C2=O | 17% | 53% | 97.6% | 102% | 104% | 101% | 81.5% | 53.1% | 102% | 98.4% |
| N#Cc1c(-c2ccc(Cl)cc2)nc(NN2C(=O)c3ccccc3C2=O)nc1N1CCOCC1 | 84% | 105% | 102% | 102% | 98.7% | 106% | 109% | 113% | 101% | 107% |
| Nc1c(C(=O)Nc2ccccc2C(F)(F)F)sc2nc3c(cc12)CCC3 | 86.6% | 110% | 100% | 103% | 101% | 87.7% | 105% | 113% | 95.1% | 101% |
| Cn1cc(-c2csc(-c3cn(C(=O)OC(C)(C)C)c4ccc(Br)cc34)n2)c2ccnc(Cl)c21 | 39.2% | 79.4% | 59.8% | 105% | 65.3% | 82.8% | 89.1% | 97.3% | 2.06% (active) | 71.8% |
| COC(=O)Nc1nc2ccc(S(=O)c3ccccc3)cc2[nH]1 (stereo not given) | 23.4% | 75.6% | 80.3% | 92.8% | 84.4% | 81.1% | 67.8% | 57.9% | 62% | 53.3% |
| COc1ccc(/C=N/C2=C(C#N)C(c3ccccc3)c3ccc4ccccc4c3O2)cc1 (stereo not given) | 23.6% | 8.19% (active) | 14.1% | 26.7% | 56.6% | 21.6% | 26.2% | 2.08% (active) | 29.8% | 4.68% (active) |
| CCOC(=O)c1c2c(n3cccc(F)c13)C(=O)c1ncccc1C2=O | 20.5% | 37.5% | 19.3% | 44.3% | 24.4% | -4.82% (active) | 34.4% | -11.1% (active) | 31.5% | 18.7% |
| CN(C)c1ccc(C(=O)OCCCCCCl)cc1 | 89.4% | 106% | 106% | 75.6% | 95.4% | 102% | 101% | 95.4% | 103% | 97.6% |
| Nc1[nH]n2cc(-c3ccccc3)nc2c1N=Nc1ccc(S(N)(=O)=O)cc1 | 13.3% | 5.77% (active) | 36.6% | 65.4% | 36.9% | 13.3% | 15.3% | 46.8% | 5.14% (active) | 90% |
| O=C(N(c1ccccc1)c1ccccc1)n1cc(I)c2nc(Cl)nc(Cl)c21 | 18.9% | 0.0387% (active) | 22.6% | 63.7% | 68.4% | 60.9% | 61.8% | 25.8% | 39.1% | 42.4% |
| N#C/C(=C\c1c(-c2ccccc2)[nH]c2ccccc12)C(N)=O | 9.47% (active) | 46.2% | 102% | 107% | 62.5% | 93% | 77.1% | 81.2% | 76.5% | 77.6% |
| CC1(C)COB(OCC(C)(C)COB2OCC(C)(C)CO2)OC1 | 102% | 118% | 100% | 108% | 113% | 109% | 105% | 110% | 108% | 109% |
| C=C(C)[C@@H]1CC[C@]2(C(=O)O)CC[C@]3(C)[C@H](CC[C@@H]4[C@@]5(C)CCC(NC(=O)c6cccc(OC(C)=O)c6OC(C)=O)C(C)(C)[C@@H]5CC[C@]43C)[C@@H]12 (stereo not given in full) | 3.23% (active) | -17.8% (active) | 10.7% | 1.76% (active) | 12.9% | 6.71% (active) | 5.12% (active) | 11.8% | 15.8% | 8.44% (active) |
| NC(=O)c1cc(I)ccc1NC(=O)/C=C/c1ccccc1 | 1.87% (active) | -5.89% (active) | 31% | 42.4% | 44.6% | 69.8% | -52.7% (active) | -63.3% (active) | -12.8% (active) | -37.1% (active) |
| CCC(C(=O)[C@@H](C)[C@@H](O)[C@H](C)[C@@H]1O[C@@H]([C@@H](CC)C(=O)ONC(=O)c2ccccc2)CC[C@@H]1C)[C@H]1O[C@]2(C=CC(=O)[C@]3(CC[C@@](C)([C@H]4CC[C@](O)(CC)[C@H](C)O4)O3)O2)[C@H](C)C[C@@H]1C (stereo not given in full) | -22.5% (active) | 7.88% (active) | 12.2% | -4.48% (active) | 35.6% | 95.2% | -76.2% (active) | -71.1% (active) | -2.36% (active) | 12.1% |
| Cc1cn(-c2cc(NC(=O)c3cccc(C#Cc4cccc5[nH]nc(N)c45)c3)cc(C(F)(F)F)c2)cn1 | 28.3% | 13.8% | 28.5% | 28.8% | 45.6% | 99.4% | 15.4% | 75.3% | 31.4% | 67.1% |
| CCOC(=O)c1cc(C)n(-c2ccc(C(=O)O)cc2)c1C | 75.5% | 104% | 87.6% | 76.7% | 94.6% | 92.8% | 107% | 115% | 90.8% | 89.6% |
| O=S(=O)(NCCNc1nccc(-c2c(-c3ccc(F)c(O)c3)nc3occn23)n1)c1ccc(Cl)cc1 | 75.8% | 85.3% | 86% | 127% | 109% | 87.1% | 87.4% | 104% | 89% | 102% |
| Cc1[nH]c(=O)[nH]c(=O)c1Br | 77.6% | 111% | 95.2% | 114% | 117% | 115% | 147% | 124% | 104% | 97.8% |
| O=C(CN1CCOCC1)Nc1nc(-c2cc3ccccc3oc2=O)cs1 | 102% | 104% | 99.4% | 95.5% | 102% | 116% | 87.9% | 105% | 92.8% | 103% |
